Experimental data as given in PubChem BioAssay AID493201 (National Center for Advancing Translational Sciences (NCATS), 2011).
Records with an inconclusive call do not appear. Where a call stands in place of a potency, no number is given. Active and inactive are the calls of the source. The call rests on the fitted dose curve; in most records, active means well fitted activation curve with a large enough effect; inconclusive means small, poorly fitted or top-dose-only effect; inactive means no such curve, though single readings can be large or run the other way.

experiment: qHTS Assay for Identifying a Potential Treatment of Ataxia-Telangiectasia: Secondary assay (no NCS) hit validation; conditions: A-T patient fibroblasts, AlphaLISA, no DNA damage added, 90 min; series mostly up to 76.9 µM;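 further: phosphorylated KAP1 signal as a proxy for ATM-like kinase activity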
Outline: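 hTERT-immortalized A-T patient fibroblasts (F2112), 500 cells/well, exposed to compounds at up to 76.7 uM final without NCS at 37C. KAP-1 phosphorylation measured by AlphaLISA after lysis and 6 h detection at 25C.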
Potency means the concentration at half of the fitted maximal effect.

SMILES	Potency
CC1CC(C)CN(S(=O)(=O)c2ccc(C(=O)NCCCn3ccnc3)cc2)C1 (centres undefined)	inactive
COC(=O)c1cccc2c1-c1ccccc1/C2=N\NC(N)=O	inactive
Cc1ccc2c(c1)sc(=NC(=O)C1CC1)n2C	inactive
CCn1c(SCc2cccc(F)c2)nnc1-c1ccncc1	inactive
Fc1ccc(C2=NOC(c3nnc(-c4ccccc4)o3)C2)cc1 (centres undefined)	inactive
CC(C)CC(=O)Nc1c2c(nn1-c1cccc(Cl)c1)CS(=O)C2 (centres undefined)	58.2 µM (active)
NC(=O)c1cc2ccccc2o/c1=N/NC(=O)c1cccc(F)c1	inactive
Cc1cc(C)c2c(Cn3ccnc3)cc(=O)oc2c1	inactive
CCN(CC)c1ccc2c(Cl)c(Br)c(=O)oc2c1	inactive
Cc1[nH]c2c(C)cccc2c1CN1CCC(CO)(Cc2ccccc2)CC1	1.84 µM (active)
COc1cc(CCC(=O)OCC(=O)N2CCc3ccccc32)cc(OC)c1OC	inactive
CNC(=O)/C=C/c1cc(C(=O)c2ccc(Cl)cc2Cl)cn1C	inactive
O=c1c2cc(Br)ccc2nc(-c2ccccc2)n1O	inactive
CCOC(=O)N1CCC(NC(=O)C2CCN(S(=O)(=O)c3cccc4cccnc34)CC2)CC1	inactive
CCc1nnc2n1N=C(c1cccc([N+](=O)[O-])c1)CS2	51.9 µM (active)
N#Cc1c2c(c(-n3cnc4ccccc43)n3c1nc1ccccc13)CCC2	inactive
COC(=O)CCc1c(C)c(C(=O)c2cc(OC)c(OC)c(OC)c2)c2ccccn12	inactive

SMILES	Potency
Cc1ccc(NC(=O)NC(=O)N(C(C)C)S(C)(=O)=O)nc1	inactive
CCOC(=O)N1CCN(c2nc(N(c3ccccc3)c3ccccc3)nc(-n3ccnc3)n2)CC1	inactive
NC(=O)C1CCN(Cc2nc3cc(C(F)(F)F)ccc3c(=O)[nH]2)CC1	inactive
Cc1ccc(C)c(-n2c(SCC(=O)NC(C(=O)O)C(C)C)nnc2-c2cccc(Cl)c2)c1 (centres undefined)	46.3 µM (active)
COc1ccc(-n2c(=S)[nH]c3ccccc3c2=S)cc1	inactive
COc1ccc(N(C)S(=O)(=O)c2cccc(C(=O)OCC(=O)NCc3ccccc3OC)c2)cc1	inactive
CCCCn1c2c(c(=N)c3ccccc31)CCC2	inactive
CCOC(=O)Cn1c(-c2ccccc2)cc(SC)c(C#N)c1=O	inactive
CC(C)CN(CC(C)C)C(=O)c1cc2c(=O)n3ccccc3nc2s1	inactive
CC(=O)c1ccc([N+](=O)[O-])c(CS(=O)(=O)c2ccc(Cl)cc2)c1	inactive
Cc1oc2c(c(C)cc3oc(=O)c(CC(=O)NCC(=O)NCC(=O)O)c(C)c32)c1C	3.28 µM (active)
COc1ccc2nc(C)cc(Nc3ccc(C(=O)O)cc3)c2c1	inactive
COc1ccc(NC(=O)C2CC2)cc1OC1CCCC1	inactive
CNC(=O)Cc1csc2ccc(C)cc12	inactive
COc1ccccc1C(=O)NC(=O)Nc1cccc(Cl)c1	inactive
Cc1nnc(SCC(=O)NC(=O)Nc2ccc3c(c2)OCCO3)n1N	inactive
O=C(NCCCN1CCOCC1)c1ccc2c(c1)N(Cc1cccc(F)c1)C(=O)c1ccccc1S2	inactive
